Experimental data reported in ChEMBL document CHEMBL4513216, “Probing the Open Global Health Chemical Diversity Library for Multistage-Active Starting Points for Next-Generation Antimalarials” (ACS Infect Dis, 2020).
Out of some 69,000 compounds screened, about 8,600 (12%) showed an effect of 50% or more. Shown is part of a subset that was picked to be rich in strong results.

System: Plasmodium berghei
Test: Screen against P. berghei liver stage (PbLuc), transformed with Luciferase, at 10uM
Assay type: functional, HepG2
Settings: tested at 10 uM

Row | SMILES | INHIBITION
1 | CN1CCCC1CNC(=O)CCCOc1cccc(Br)c1 (stereo not drawn) | 9.383%
2 | COc1ccc(CN2CCN(Cc3nccn3C)C(C)C2)cc1F (stereo not drawn) | -85.6%
3 | Cc1cc(F)cc(S(=O)(=O)Nc2noc(C)n2)c1 | 31.5%
4 | CNC(=O)N1CCC2(CC1)c1ncc(-c3cccc(F)c3)n1CCN2C | 63.3%
5 | CS(=O)(=O)NC[C@]12COC[C@H]1CN(C(=O)N1CCCC1)C2 | 21.3%
6 | Cc1ccc(-c2cccc(N3CCC(NC4CCOCC4)CC3)c2)cc1 | 39.3%
7 | Cc1ccc(-n2nc(C)cc2N)nn1 | -24.2%
8 | Cc1n[nH]cc1CNCC1(c2ccc3c(c2)OCO3)CCOCC1 | -21.4%
9 | COc1ccc(Cl)cc1-n1nc(C2CCCC2)nc1Cn1cnnn1 | 70.4%
10 | CCNC(=O)O[C@H]1COCCN(c2nc3ccccc3s2)C1 | -3.58%
11 | Cc1nc(CCNC(=O)CC2CCN(C(C)C)CC2)sc1Cl | 60.9%
12 | CC(=O)Cn1c(C)cc(=O)c2cc(F)ccc21 | 82.4%
13 | Cc1ccc2cnn(CCC(=O)Nc3c(C)nn(C)c3C)c2c1 | -8.19%
14 | CC(C)Nc1nc2c(cc1C(=O)NCC1CC1)CCNCC2 | 32.7%
15 | CC1(c2ncc(CN(CC(=O)O)Cc3ccccc3)cn2)CCCCO1 (stereo not drawn) | 16.9%
16 | COCCN(Cc1ccccn1)Cc1sccc1C | 15.2%
17 | Cc1cc(-c2cnc(C)nc2CN(C)C(=O)c2ccccn2)on1 | 18.3%
18 | CCc1cnc2c(c1NCc1ccc(OC)cc1)c(=O)n(C)c(=O)n2C | 67.6%
19 | COc1ccc(-c2nnc(CNCCn3cccn3)o2)cc1 | 23.5%
20 | CN(Cc1ccsc1)C(=O)c1ccc(S(=O)(=O)NC(C)(C)C)cc1 | -61.4%
21 | CCC(C)(NCC(=O)Nc1ccccc1)c1nc(C)cs1 (stereo not drawn) | 9.3%
22 | N#Cc1c(-c2ccccc2)csc1N | 49.7%
23 | OCc1c(Cl)ncn1-c1ccc(F)cc1 | 52.8%

Row | SMILES | INHIBITION
24 | CCCc1nc(CNc2cc(CS(C)(=O)=O)ccc2Cl)no1 | 52.2%
25 | CCC1=N[C@@]2(CC[C@@H]3CN(C(=O)NCC4CCCCC4)C[C@@H]32)C(=O)N1 | 47.4%
26 | Cc1nc2ccc(Cl)cn2c1CN1CCN(S(=O)(=O)N2CCCC2)CC1 | 57.55%
27 | CC(C)(C)CC(=O)Nc1ccccc1SCC(N)=O | -53.6%
28 | Cc1nn(C)c2ncnc(N3CCCC(OCc4cccnc4)C3)c12 (stereo not drawn) | 25.1%
29 | COc1ccccc1OCc1cc(C(=O)N2CC(O)C2)n[nH]1 | -34.5%
30 | CS(=O)(=O)CCN1C[C@H](NC(=O)c2cnc(O)cn2)[C@@H](C2CC2)C1 | -3.43%
31 | O=C(CCN1C(=O)CCC1=O)Nc1ccc(OCC(F)(F)F)nc1 | 39.4%
32 | O=C(NCc1nnc2n1CCC2)N(Cc1ccc(F)cc1)C1CC1 | 50.4%
33 | O=C1OCCN1CCN1CCCN(Cc2ccccc2F)CC1 | 15.1%
34 | CN(C)C(=O)CCNC(=O)Nc1cccc(Cl)c1-n1cccn1 | -10.3%
35 | Cc1c(NCCO)cccc1OC1CCCC1 | -64.6%
36 | O=C(O)[C@]12CCCN(CC3CCOC3)C[C@H]1CN(c1ncccn1)C2 (stereo partly drawn) | 53.9%
37 | CCCc1nc(Cn2c(=O)n(C)c3ccccc32)no1 | 29.4%
38 | COC(=O)C(c1cc(F)ccc1F)N(C)C(=O)c1cnccn1 (stereo not drawn) | 48.4%
39 | Cc1ccc(C(=O)N(CC(=O)O)CC(C)C)cc1F | 39.7%
40 | CCCN(Cc1ccc(OC)nc1)Cc1ccccc1OC | 37.8%
41 | CCN(CC)C1CCN(C(=O)NCc2cccc(-n3cccn3)c2)C1 (stereo not drawn) | 27%
42 | CN1CCC(c2nnc3ccc(C(=O)NC4CCCC4)cn23)C1 (stereo not drawn) | -1.26%
43 | OCCC1(NCc2ccc(-n3cccn3)cc2)CCOCC1 | 12%
44 | Cc1nnc(N2CCc3cncnc3C2)c(C#N)c1C | -5.08%
45 | CC1CCCN(c2ccc(C(N)=O)cc2NC(=O)CC2=CCNCC2)C1 (stereo not drawn) | 56.3%
46 | O=C(O)[C@]12CCCN(C3CCOC3)C[C@H]1CN(c1ncccn1)C2 (stereo partly drawn) | 31.2%

Row | SMILES | INHIBITION
47 | Cc1cc(N(C)C)nc(C2(C)CCNCC2)n1 | -5.8%
48 | CN(C)C(=O)N1CCc2c(nnn2C)C1COCC1CC1 (stereo not drawn) | 12.7%
49 | CCNC(=O)[C@@H]1C[C@H](N)CN1C(=O)CCc1ccccc1Cl | -6.83%
50 | CN(C)C(=O)NC[C@@H]1OC[C@H]2CN(Cc3cccc(F)c3)CC[C@H]21 | 69.6%
51 | CC(=O)c1cc(CN2CCCC23CCN(c2ccccn2)CC3)cs1 | 12.7%
52 | COC(=O)c1cc(C(=O)N2CCCC(C)C2)n(-c2ccccc2)n1 (stereo not drawn) | 8.5%
53 | Cc1ccc(CN(CCN(C)C)Cc2c(C)nc3sccn23)o1 | 27.675%
54 | CCCNC(=O)C1(CC2CC(c3ccccc3OC)=NO2)CCOCC1 (stereo not drawn) | 29.2%
55 | Cc1cc(C(=O)NCC(c2ccccc2Cl)N2CCOCC2)on1 (stereo not drawn) | 1.7%
56 | O=C(C1CC1)N1CCN2C[C@H](c3ccccc3)[C@@H](CO)[C@H]2C1 | 51%
57 | Cc1cc(C(=O)NC2CCN(CC(N)=O)CC2)nn1C(C)(C)C | -1.54%
58 | O=C(NC1CC1)c1cc(NC(=O)N2CCCC2)ccc1Cl | 31.9%
59 | O=C(c1ccncc1)N1CCN(Cc2cccnc2)c2ncccc2C1 | 7.53%
60 | O=S1(=O)NC(C2CCN(Cc3ccncc3)CC2)Nc2ccccc21 (stereo not drawn) | 1.5%
61 | CCC1CN(C)c2ccccc2CN1C(=O)Nc1ccc(C)cc1 (stereo not drawn) | 14%
62 | CC(C)n1cnnc1SCCN(C)c1ccccc1 | -34.8%
63 | CC(C)N1c2sc(-c3ccsc3)nc2CC1C(=O)NC1CC1 (stereo not drawn) | 26.5%
64 | Fc1ccc(OCc2noc(CN3CCc4cncnc4C3)n2)cc1 | 50.4%
65 | c1ccc(CN2CCC(NCCc3ccc4c(c3)CCO4)CC2)nc1 | 25.7%
66 | CN(C)CCNC(=O)c1cc2n(n1)CCN(C(=O)CC(C)(C)C)C2 | -15.7%
67 | CC(C)(C)n1ncc2c1CCCC2NCc1cccc2c1OCCO2 (stereo not drawn) | 35.9%
68 | Cc1nc(N2CCN(C)CC2)ncc1C(=O)N1CCN(C)CC1 | 23%
